{"source": "the OligoGym collection", "data": [{"target": "CLN5", "test": "pooled miR-30 sensor sort-seq; sequence = guide strand", "conditions": "shRNA", "values": [{"sequence": "TTTAACTTTATGCACCAAGGAA", "sensor-assay potency score (higher = more potent)": -0.689}, {"sequence": "TTTGGTTGAACATGTTTCCTGA", "sensor-assay potency score (higher = more potent)": 0.362}, {"sequence": "TAGTTGGTTTCTATGTTCTTGA", "sensor-assay potency score (higher = more potent)": -0.69}, {"sequence": "TTAACTTTATGCACCAAGGAAG", "sensor-assay potency score (higher = more potent)": -0.963}, {"sequence": "TCTATGTTCTTGAACTCTGCTC", "sensor-assay potency score (higher = more potent)": 0.0222}, {"sequence": "TAATATGCAGCAATTCTGCTGA", "sensor-assay potency score (higher = more potent)": 0.18}, {"sequence": "TATAGTTGCTACTTGAACTAAT", "sensor-assay potency score (higher = more potent)": -0.263}, {"sequence": "TTCATTGTCCTGTTTCACCCAC", "sensor-assay potency score (higher = more potent)": 0.245}, {"sequence": "TTGCCAGTTAATGTACTTCTGA", "sensor-assay potency score (higher = more potent)": -0.714}, {"sequence": "TTGACAATAAGGATCAGGTTTT", "sensor-assay potency score (higher = more potent)": -0.121}, {"sequence": "TAGCTTGACAATAAGGATCAGG", "sensor-assay potency score (higher = more potent)": -0.401}, {"sequence": "TTTCTATGTTCTTGAACTCTGC", "sensor-assay potency score (higher = more potent)": -0.7}, {"sequence": "TGTTTGTGCACAATCACTGCAT", "sensor-assay potency score (higher = more potent)": 0.594}]}, {"target": "CLRN3", "test": "pooled miR-30 sensor sort-seq; sequence = guide strand", "conditions": "shRNA", "values": [{"sequence": "TAAAGCATTTGGAACAACTCTT", "sensor-assay potency score (higher = more potent)": 0.169}, {"sequence": "ATTTGGAACAACTCTTCGGAGA", "sensor-assay potency score (higher = more potent)": -1.11}, {"sequence": "TTTGAATACCACACAGACCAGC", "sensor-assay potency score (higher = more potent)": -1.01}, {"sequence": "TAAAACTGCAAACTTTTTCTTT", "sensor-assay potency score (higher = more potent)": -0.472}, {"sequence": "TATATTTAGAAGAATGACGAGC", "sensor-assay potency score (higher = more potent)": -0.483}, {"sequence": "TCTCTAACAGCAATCGTACTGG", "sensor-assay potency score (higher = more potent)": -0.178}, {"sequence": "TAAGTGATGAAAATGCTCCCAT", "sensor-assay potency score (higher = more potent)": 0.574}, {"sequence": "TTCAGTATCTCTAAAACTGCAA", "sensor-assay potency score (higher = more potent)": -0.132}, {"sequence": "TCTAACAGCAATCGTACTGGTG", "sensor-assay potency score (higher = more potent)": -0.061}, {"sequence": "TTACCATGCTGAATTGTCCAGA", "sensor-assay potency score (higher = more potent)": -0.037}, {"sequence": "TTGTCCAGAGAAGCTAACCAGT", "sensor-assay potency score (higher = more potent)": -1.23}, {"sequence": "TTGAAGCAGAGTCTCTAACAGC", "sensor-assay potency score (higher = more potent)": -0.854}]}, {"target": "CMAS", "test": "pooled miR-30 sensor sort-seq; sequence = guide strand", "conditions": "shRNA", "values": [{"sequence": "TTCGATGAACTTGTGCACCAAA", "sensor-assay potency score (higher = more potent)": -0.973}, {"sequence": "TACATTTGCAAATGTATCCAAC", "sensor-assay potency score (higher = more potent)": -0.636}, {"sequence": "TCATCTACAACTGCTAGCTTGT", "sensor-assay potency score (higher = more potent)": -0.405}, {"sequence": "TATATATATATCACAAACCAAA", "sensor-assay potency score (higher = more potent)": -1.7}, {"sequence": "TACAACTGCTAGCTTGTCTGAT", "sensor-assay potency score (higher = more potent)": -0.274}, {"sequence": "TTCATCTACAACTGCTAGCTTG", "sensor-assay potency score (higher = more potent)": -0.562}, {"sequence": "TTTCACTCCATCGAAACTGATG", "sensor-assay potency score (higher = more potent)": -0.871}, {"sequence": "TAGTGAGGTAGAGCTGTCTTTT", "sensor-assay potency score (higher = more potent)": -0.742}, {"sequence": "TAGAGCTGTCTTTTGAAACTTC", "sensor-assay potency score (higher = more potent)": 0.56}, {"sequence": "TTTAGCTGGATTTAAATTCAGA", "sensor-assay potency score (higher = more potent)": -0.846}, {"sequence": "TTCTTTAATAAACTTATCCCAA", "sensor-assay potency score (higher = more potent)": -0.589}, {"sequence": "TTTGAAACTTCAGAACTTCTTC", "sensor-assay potency score (higher = more potent)": 0.8}]}, {"target": "CMIP", "test": "pooled miR-30 sensor sort-seq; sequence = guide strand", "conditions": "shRNA", "values": [{"sequence": "TTCTCTGAGAGCAGTTTCGAGA", "sensor-assay potency score (higher = more potent)": -0.721}, {"sequence": "TTCAAGACAACTTCCCAGCGGC", "sensor-assay potency score (higher = more potent)": -0.119}, {"sequence": "TTGGGTGTCGTTGTTGTCGATG", "sensor-assay potency score (higher = more potent)": -0.39}]}]}
